An excerpt weighted towards active compounds, which were near 12% of everything screened.
G9a inh: inhibitors of human histone lysine methyltransferase G9a; Q96KQ7; G9a H3K9 monomethylation, AlphaScreen, 2 h; Potency, µM (titrated, usually from 102 µM), most hits filed as inhibitors; actives 8.8% (n = 350,000); AID 504332; also: nearly all actives have a fitted effect of over 75% in size
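Readings reflect AlphaScreen signal from monomethyl-H3K9 antibody detection. HMT at 20 nM; substrate b-H3K9 500 nM; cofactor SAM 20 uM; 2 h RT reaction; compounds tested as titrations in qHTS with 15 min preincubation.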
BAZ2B block: inhibitors of human BAZ2B bromodomain. AlphaScreen BAZ2B-H3K14Ac peptide displacement. Potency, µM (doses to about 114 µM), usual class: inhibitors. actives 4.4% (n = 360,000); also: nearly all actives have a fitted effect of over 60% in size
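Protein-peptide AlphaScreen: BAZ2B 50 nM, b-H3K14Ac 50 nM, 1x PBS pH 7.4 + 0.01% Tween-20. Preincubation 30 min RT; cpd 30 min RT (top 110 uM); beads 20 min RT, light-protected.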
JMJD2A Tudor inh: JMJD2A Tudor domain (human) inhibition; O75164; actives 4.4% (n = 390,000); Potency, µM (titrated, usually from 114 µM), hits mostly inhibitors; AlphaScreen JMJD2A-Tudor / H3K4me3 peptide binding; also: nearly all actives have a fitted effect of over 50% in size
Sfp inh: inhibitors of Bacillus subtilis Sfp phosphopantetheinyl transferase. Biochemical Sfp PPTase activity, qHTS. Potency, µM, usual class: inhibitors. actives 3.5% (n = 310,000). AID 1490;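 also: the enzyme is Sfp with the accession as filed and its product quenches rhodamine fluorescence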
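After 15 min at room temperature with compound, 15 nM Sfp received 5 uM rhodamine-CoA plus 12.5 uM BHQ-2-ybbR (50 mM Hepes pH 7.6, 10 mM MgCl2). Rate came from the fluorescence difference over 30 min, ex 525/em 598 nm.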
HP1b binding inh: blocks HP1-beta chromodomain binding to methylated histone tails; AlphaScreen HP1-beta / biotin-H3K9me3 peptide binding; Potency, µM (top dose mostly 114 µM), most hits filed as inhibitors; actives 0.56% (n = 390,000); AID 540317; also: nearly all actives have a fitted effect of over 70% in size
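AlphaScreen: HP1-beta (50 nM) preformed 30 min with biotin-H3(1-18)K9me3 peptide (50 nM) in PBS pH 7.4, 0.01% Tween-20. Compound added for 30 min at RT, then streptavidin donor/nickel chelate acceptor beads (10 ug/mL) for 30 min.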
Of the large screens only hits and unclear results are named; the others gave an inactive call; ! = not active in a repeat. Calls follow the shape of the dose curve; as a rule, active = well fitted curve in the direction sought with a large enough effect; inconclusive = small, poorly fitted or top-dose-only effect, or another doubt; inactive = no such curve, though single readings can be large; an effect the other way counts as inactive or inconclusive.

CC(C)C[C@H]1C(=O)N2CCC[C@H]2[C@]2(O)O[C@](NC(=O)[C@@H]3C=C4c5cccc6[nH]c(Br)c(c56)CC4N(C)C3)(C(C)C)C(=O)N12 (stereo partly drawn)	G9a inh inconclusive, BAZ2B block inconclusive
CN[C@@H](C)[C@H]1CC[C@@H](N)[C@@H](O[C@@H]2[C@@H](O)[C@@H](O[C@H]3OC[C@@](C)(O)[C@@H](NC)[C@@H]3O)[C@H](N)C[C@@H]2N)O1 (tested in a mixture with another compound)	none (no result: BAZ2B block, JMJD2A Tudor inh, HP1b binding inh)
CC1(C)S[C@H]2[C@@H](N)C(=O)N2[C@H]1C(=O)O	Sfp inh 56µM (no result: G9a inh, BAZ2B block, JMJD2A Tudor inh, HP1b binding inh)
COc1cccc(CNCCc2c[nH]c3ccccc23)c1	BAZ2B block 79µM, JMJD2A Tudor inh 3.5µM
COc1ccc2[nH]cc(CCNCc3cccnc3)c2c1	BAZ2B block inconclusive (no result: G9a inh)
COc1ccc(-n2[nH]c3c4c(ncc3c2=O)CCCCC4)cc1	G9a inh inconclusive (no result: BAZ2B block, JMJD2A Tudor inh, HP1b binding inh)
O=C1NC(=O)N(CCc2ccc(F)cc2)C(=O)/C1=C/c1cccs1	G9a inh 3.2µM, JMJD2A Tudor inh 56µM, Sfp inh 25µM
Cc1ccc(NC(=O)C2C3CCCC2C3c2ccccc2)c(C)c1 (stereo not drawn)	G9a inh inconclusive
COc1ccc(CNCCc2ccccc2F)c(OC)c1C	G9a inh 79µM, BAZ2B block inconclusive, JMJD2A Tudor inh 18µM, HP1b binding inh inconclusive
Cc1ccc(/C=C2/C(=O)NC(=O)N(CCc3ccc(F)cc3)C2=O)o1	Sfp inh 56µM
N[C@@H](Cn1oc(=O)[nH]c1=O)C(=O)O	G9a inh 10µM!, JMJD2A Tudor inh 4µM, Sfp inh 45µM (no result: BAZ2B block)
Cn1c(O)c(/C=C2\C=c3ccccc3=NC2=O)c(=O)n(C)c1=O	G9a inh 40µM, Sfp inh 45µM
O=C1NC(=O)N(CCc2ccc(F)cc2)C(=O)/C1=C/c1ccco1	G9a inh 10µM, BAZ2B block 10µM, JMJD2A Tudor inh 40µM, Sfp inh 50µM, HP1b binding inh 35µM
Cn1cccc1/C=C1\C(=O)NC(=O)N(CCC2=CCCCC2)C1=O	none
Cn1c(C(=O)NCCOc2ccccc2Cl)cc(=O)n(C)c1=O	none
COc1ccc(CNCCc2c[nH]c3ccccc23)c(OC)c1C	G9a inh 16µM, BAZ2B block 56µM, JMJD2A Tudor inh 5.6µM, HP1b binding inh inconclusive
CCCC[N+]1(C)C2CC(OC(=O)[C@H](CO)c3ccccc3)CC1C1OC12 (stereo partly drawn)	none (no result: BAZ2B block, JMJD2A Tudor inh, Sfp inh, HP1b binding inh)
O=C(CCS(=O)NCc1ccccc1)NCc1ccccc1 (stereo not drawn)	G9a inh 18µM, Sfp inh 89µM (no result: JMJD2A Tudor inh, HP1b binding inh)
O=C1NC(=O)N(CCC2=CCCCC2)C(=O)/C1=C\c1cccs1	G9a inh inconclusive, BAZ2B block inconclusive, JMJD2A Tudor inh inconclusive, Sfp inh 50µM
CCOc1c(Cl)cc(CNCCc2c[nH]c3ccccc23)cc1OC	G9a inh inconclusive, BAZ2B block inconclusive, JMJD2A Tudor inh inconclusive, Sfp inh 56µM
COc1ccc2c3c1O[C@H]1[C@@H](O)C=C[C@H]4C(C2)NCCC341 (stereo partly drawn)	none (no result: BAZ2B block, JMJD2A Tudor inh, HP1b binding inh)
N[C@@H](Cn1ccc(=O)n(Cc2ccc(C(=O)O)cc2)c1=O)C(=O)O	none (no result: G9a inh, BAZ2B block, JMJD2A Tudor inh, HP1b binding inh)
c1cncc([C@@H]2CCCCN2)c1	none (no result: BAZ2B block, JMJD2A Tudor inh, HP1b binding inh)
O=C1c2ccccc2C(=O)c2ccccc21	none (no result: BAZ2B block, JMJD2A Tudor inh, HP1b binding inh)
Cn1cc(C(=O)NCc2ccccc2)c2ccccc21	none
C[N+]1(C)[C@@H]2CC(OC(=O)[C@@H](CO)c3ccccc3)C[C@@H]1[C@H]1O[C@H]12 (stereo partly drawn)	none (no result: BAZ2B block, JMJD2A Tudor inh, HP1b binding inh)
CNC(=S)S	none (no result: G9a inh, BAZ2B block, JMJD2A Tudor inh, HP1b binding inh)
COc1cc(C)c(CNCCc2c[nH]c3ccccc23)cc1C	G9a inh inconclusive, BAZ2B block 40µM, JMJD2A Tudor inh 22µM, HP1b binding inh inconclusive
COc1ccc(-c2nn(-c3ccccc3)cc2C(=O)N2c3ccc(C)cc3C3CN(C)CCC32)cc1 (stereo not drawn)	G9a inh inconclusive, BAZ2B block inconclusive
CC1(C)S[C@@H]2[C@H](N)C(=O)N2C1C(=O)O (stereo partly drawn)	Sfp inh 14µM (no result: BAZ2B block, JMJD2A Tudor inh, HP1b binding inh)
Cc1cc(OCc2nn[nH]n2)c2c3c(c(=O)oc2c1)CCC3	none
ClC=C(Cl)Cl	none (no result: BAZ2B block, JMJD2A Tudor inh, HP1b binding inh)
O=c1[nH]c(O)c(C=Nc2ccccc2[N+](=O)[O-])c(=O)[nH]1	G9a inh 71µM (no result: JMJD2A Tudor inh, HP1b binding inh)
COc1cc(/C=N/Nc2ccc(S(N)(=O)=O)cc2)cc(OC)c1OC	JMJD2A Tudor inh inconclusive, HP1b binding inh inconclusive
CCn1c(O)c(C(=O)CC2NCCc3ccccc32)c(=O)n(CC)c1=S (stereo not drawn)	G9a inh inconclusive, BAZ2B block inconclusive, Sfp inh 45µM
CCOc1cc(CNCCc2ccccc2F)ccc1OC	G9a inh 8.9µM, BAZ2B block 40µM, JMJD2A Tudor inh 45µM
CN(C)c1ccc(/C=C2\C(=O)NC(=O)N(CCc3ccc(F)cc3)C2=O)cc1	G9a inh 45µM, BAZ2B block inconclusive, JMJD2A Tudor inh inconclusive
COc1cccc(CNCCc2ccccc2)c1OC	none
Cn1c(=O)oc2cc(S(=O)(=O)N3CCC(C(=O)N4CC=C(c5ccccc5)CC4)CC3)ccc21	G9a inh 50µM
Cn1c(O)c(/C=C2\C=Nc3ccccc32)c(=O)n(C)c1=O	G9a inh inconclusive

From PubChem BioAssay
